# In the library only some 4% were active in any assay of this set; here they are far more common.
# PAX8 reporter: PAX8 transcriptional activity inhibition | hit rate 1.2% among 360,000 | inhibition, % at 12.6 µM | AID 652154 | RMG-I TPO-luciferase reporter, SteadyGlo, 24 h;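 active means mean replicate inhibition at least 60% with every replicate also reaching 60%; inconclusive means only one of the two criteria is met; inactive means mean below 60% and not all replicates reaching 60%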;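 further: luciferase light reporting Pax8 driven TPO promoter activity; plate controls were median of neutral control wells for no effect and mitoxantrone controls for full effect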
# Wnt bcat act: activators of Wnt/beta-catenin signaling. activation, % at 9.35 µM. hit rate 1.2% among 300,000. AID 743398. Wnt/beta-catenin reporter cell assay, activator, plate reader; in the data active means activation above about 30%, passing the limit was not always enough; inconclusive means no clear call, values can overlap the other calls;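 further: 0% = neutral control wells and 100% = positive control wells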
# MITF TRPM1 inh: reduces MITF-dependent TRPM1 promoter luciferase signal. SK-MEL-5 TRPM1 promoter luciferase, 24 h. inhibition, % at 12.5 µM. AID 488899. hit rate 0.83% among 330,000;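 active means mean inhibition across replicates of 60% or more, whatever share of single replicates reaches that level; inconclusive means some that reach 60%, reason not given; inactive means mean inhibition across replicates below 60%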
# EWS-Fli inh: inhibitors of EWS/Fli oncoprotein transcriptional activity. A673 NR0B1-luciferase reporter, viability-normalised. inhibition, % at 12.6 µM. hit rate 0.67% among 350,000;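 active means mean inhibition of at least 50% after viability correction, with every replicate also passing that limit; inconclusive means mean reaches 50% but only one of two replicates passes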;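 further: firefly luciferase signal divided by Alamar Blue viability fluorescence both relative to DMSO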
# MITF TRPM1 HTS: increases MITF-driven TRPM1 promoter luciferase signal; SK-MEL-5 TRPM1-promoter luciferase, 24 h; % of positive control, neutral wells = 0; activation, % at 12.5 µM; hit rate 0.75% among 300,000; AID 588334;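 active means mean activation of at least 80% with every replicate also reaching 80%; inconclusive means mean reaches 80% but some replicate falls short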;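 further: 0% = neutral control wells and 100% = parthenolide positive control wells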
# esBAF inh: inhibitors of esBAF chromatin remodeling in mouse ES cells; reporter increase, % at 12.5 µM; AID 602393; Bmi1-luciferase knock-in reporter, 24 h; 100% = twice the neutral-well signal; hit rate 2% among 350,000; in the data active means activation above about 40%; inconclusive means no clear call, values can overlap the other calls;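 further: 0% = median of the plate's neutral control wells and 100% = double that signal; a rise in the Bmi1 reporter signal indicates esBAF inhibition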
# * = called active by the depositor; ? = inconclusive; nt = no result shown.
SMILES,PAX8 reporter,Wnt bcat act,MITF TRPM1 inh,EWS-Fli inh,MITF TRPM1 HTS,esBAF inh
CCOC(=O)CCc1c(C)nc2cc(-c3ccc(Cl)cc3)[nH]n2c1=O,nt,-1,-9,nt,16,-6
Cn1cnnc1Sc1ccc(/C=C/C(=O)c2ccc(O)cc2)cc1[N+](=O)[O-],1,16,5,69*,-2,nt
COc1ccc(CN(C)C[C@H]2Oc3ccc(NC(=O)Nc4ccc5c(c4)OCO5)cc3CC(=O)N([C@@H](C)CO)C[C@@H]2C)cc1,-5,nt,nt,-2,nt,-1
O=C(COc1cccc(NC(=O)c2cccc([N+](=O)[O-])c2)c1)c1ccc(F)cc1,nt,nt,-2,nt,3,nt
CSc1ccc(CNc2ccc(C)c(C)c2)cc1,nt,-1,-79,-104,78,59*
CC(=O)N1CCN(C(=O)c2ccc(-c3ccccc3Cl)o2)CC1,-129,25,-60,-66,65,47*
COCC(=O)Nc1ccc2c(c1)C(=O)N(C)C[C@@H](OC)[C@@H](C)CN(C(=O)c1ccccc1F)[C@@H](C)CO2,3,nt,nt,1,nt,3
CN1CCN(C(=O)c2cc(COc3ccccc3)on2)[C@@H](c2ccccc2)C1,-244,42*,-86,-69,91*,64*
COc1ccccc1S(=O)(=O)N[C@@H]1CC[C@@H](CCNC(=O)C2CCCCC2)O[C@H]1CO,6,nt,nt,1,nt,-2
O=C1Nc2cc(C(=O)NCCN3CCCCCC3)ccc2S/C1=C/c1ccccc1F,51,-3,nt,73*,nt,-1
CN1C(=O)c2cc(NC(=O)c3cccc(F)c3)ccc2OC[C@@H]2O[C@@H](CC(=O)NC3CCC3)CC[C@@H]21,-7,nt,nt,6,nt,3
COCC(=O)Nc1ccc2c(c1)C(=O)N(C)C[C@@H](OC)[C@H](C)CN(C(=O)C1CCCC1)[C@H](C)CO2,nt,nt,nt,-4,nt,1
O=[N+]([O-])c1cc(Cl)ccc1-c1nc(-c2ccccc2)no1,-79,51*,-41,nt,47,nt
O=C(Nc1ccc(F)cc1)N1CC(=O)N2[C@@H](CO)[C@@H](c3ccc(C#Cc4ccc(F)cc4)cc3)[C@@H]2C1,119*,nt,nt,2,nt,nt
Cc1noc(C)c1S(=O)(=O)N(C)C[C@H]1Oc2ccc(NC(=O)CCC(F)(F)F)cc2CC(=O)N([C@H](C)CO)C[C@@H]1C,nt,nt,nt,-4,nt,-3
C[C@@H]1CCCCO[C@@H](CN(C)Cc2ccc3c(c2)OCO3)[C@@H](C)CN([C@H](C)CO)C(=O)c2cc(NC(=O)c3ccncc3)ccc2O1,-4,nt,nt,-1,nt,-14
CNC[C@H]1Oc2cc(C#CC3(O)CCCC3)ccc2S(=O)(=O)N([C@@H](C)CO)C[C@@H]1C,-16,nt,nt,-7,nt,5
O=C1N(Cc2ccccc2)Cc2ccccc2[C@@H]2OC(c3ccc(OCCCO)cc3)=N[C@]12Cc1ccccc1,64*,nt,nt,10,nt,nt
OC(c1cccc(Cl)c1)c1nc(-c2cnc3ccccc3c2)cs1 (centres undefined),-24,-1,nt,-41,nt,31
Cc1nc(NC(=O)c2ccc(Br)o2)ccc1Br,-103,0,-22,-71,21,nt
Cc1noc(C)c1NC(=O)N(C)C[C@H]1OCCCC[C@@H](C)Oc2ccc(NS(=O)(=O)c3cn(C)cn3)cc2C(=O)N([C@H](C)CO)C[C@H]1C,-9,nt,nt,-2,nt,-1
Brc1ccc(-n2cnc(-c3ccccc3)c2)cc1,-151,45*,-41,-35,45,12
Cc1ccc(-c2nn(CC(=O)NCc3cc(-c4nn(C)c(=O)c5ccccc45)ccc3C)c(=O)c3ccccc23)cc1,-8,1,82*,nt,-82,nt
COc1ccc(C2N=C(c3ccccc3)NO2)cc1OC (centres undefined),-117,1,-64,nt,68,52*
Cc1cc2ncn(/N=C/c3ccc([N+](=O)[O-])o3)c2cc1C,nt,2,85*,9,-85,19
SMILES,PAX8 reporter,Wnt bcat act,MITF TRPM1 inh,EWS-Fli inh,MITF TRPM1 HTS,esBAF inh
COc1c(C=O)c2c(c(OC)c1OC)-c1ccc(OC)c(=O)cc1C(NC(C)=O)CC2 (centres undefined),87*,-6,42,42,-39,nt
C=CCN1C(=O)[C@]2(O[C@H](CCO)[C@@H]([Si](C)(C)c3ccc(OC)cc3)[C@@H]2C)c2cc(I)ccc21,105*,nt,nt,30,nt,nt
CCOC(=O)N1N=C(c2ccc(C)cc2)CC1(O)C(F)(F)F (centres undefined),nt,23,-34,1,35,-7
CC(C)NC(=O)N(C)C[C@H]1OCc2ccccc2-c2c(n(C)c3ccccc23)C(=O)N([C@H](C)CO)C[C@H]1C,nt,nt,nt,6,nt,4
O=C(NCC[C@@H]1CC[C@@H](NS(=O)(=O)Cc2ccccc2)[C@@H](CO)O1)C1CCC1,4,nt,nt,-1,nt,-3
Cc1ccc(S(=O)(=O)Nc2cccc3c2O[C@H](CN(C)C(=O)Nc2ccc4c(c2)OCO4)[C@@H](C)CN([C@@H](C)CO)C3=O)cc1,nt,nt,nt,-71,nt,30
Cc1ccc(S(=O)(=O)Nc2ccc3c(c2)C(=O)N([C@H](C)CO)C[C@H](C)[C@H](CN(C)Cc2ccc(Cl)c(Cl)c2)OCCCC[C@H](C)O3)cc1,17,nt,nt,-1,nt,nt
COc1cc(NC(=O)c2ccccc2Cl)ccc1NC(=O)c1ccco1,-235,17,-91,nt,92*,51*
Cc1c(Nc2cc(Cl)c3nonc3c2[N+](=O)[O-])c(=O)n(-c2ccccc2)n1C,107*,-6,102*,43,-102,nt
Cc1cccc(-c2ccc(C3[C@@H]4CN(C(=O)C5CCCCC5)C[C@H]3N4)cc2)c1 (some centres undefined),-25,nt,nt,23,nt,nt
C[C@H]1CCCCO[C@H](CN(C)C(=O)Nc2ccc(C(F)(F)F)cc2)[C@@H](C)CN([C@@H](C)CO)C(=O)c2cc(NS(=O)(=O)c3cn(C)cn3)ccc2O1,5,nt,nt,-24,nt,10
Cn1cc(Cl)c(C(=O)N/N=C/c2ccc3c4c(cccc24)CC3)n1,nt,nt,-77,nt,77,63*
C#CCN(C[C@@H]1[C@@H](OC(=O)NCC2CCCCC2)[C@@H](OC(=O)NCC2CCCCC2)CN(C(=O)OC(C)C)N1C(=O)OC(C)C)S(=O)(=O)c1ccc(C)cc1,72*,-3,nt,11,nt,15
Cc1ccc(C(=O)NCCn2cc(SCC(=O)N3CCOCC3)c3ccccc32)cc1,-58,-4,nt,-25,nt,53*
COCCNC(=O)C[C@H]1CC[C@@H](NC(=O)NC2CCCCC2)[C@H](CO)O1,nt,nt,nt,nt,nt,1
Nn1c(SCc2ccccc2)nc2ccccc21,-209,28,-84,-133,?,54*
C[C@H](CO)N1C[C@H](C)[C@@H](CN(C)Cc2ccc(C(F)(F)F)cc2)Oc2c(NS(=O)(=O)c3ccc(F)cc3)cccc2C1=O,7,nt,nt,5,nt,-9
COc1cc(/C=C/C(=O)NC(=O)c2ccccc2O)ccc1OC(C)=O,nt,-2,-70,-5,66,54*
Cn1c(SCc2ccc(F)cc2)nnc1-c1ccccn1,-192,43*,-54,nt,52,41*
CC12CCC(=O)CC1CCC1C2CCC2(C)C1CCC2(O)C(=O)CO (centres undefined),5,0,-4,3,4,1
O=C(NCc1ccccn1)c1ccc(Cl)cc1Cl,nt,nt,-32,nt,35,52*
CN1CCN(/N=C/c2ccc(Br)cc2)CC1,-123,7,-93,-81,95*,40
O=C(CSc1ccc(-c2ccco2)nn1)NCc1ccccc1,63*,-1,8,5,-11,1
OC(CNCC(c1ccc(Cl)cc1Cl)c1c[nH]c2ccccc12)c1ccccc1 (centres undefined),93*,-22,100*,48,-99,-1
COC(=O)C1C(=O)c2c([nH]c(C(=O)OC3CCCC3)c2C)CC1C (centres undefined),nt,nt,-104,nt,107*,76*

# Assay outcomes deposited in PubChem BioAssay by Broad Institute.
